From PubChem BioAssay (NCATS)
Where “and” joins values, the source holds several entries; their conditions need not be identical. Identical values can stand only once. Inconclusive results are not listed. The source holds several records for some structures; these can differ, active in one and inactive in another. A number with no mark means an inactive call. Calls of active or inactive are those of the source. Unless noted, calls follow the shape of the dose curve; as a rule, active = well fitted curve in the direction sought with a large enough effect; inconclusive = small, poorly fitted or top-dose-only effect, or another doubt; inactive = no such curve, though single readings can be large; an effect the other way counts as inactive or inconclusive.

Assays:
[1] = target: Cellular tumor antigen p53 (Homo sapiens) (UniProt P04637); assay: Primary qHTS for small molecule compounds that upregulate eGFP-tagged delta133p53alpha (in N-terminal) cells. (AID 2060322); details: NCI-H358 eGFP-delta133p53alpha fluorescence, 24 h; activation: stronger effect = higher value; also: nearly all actives have a fitted effect of over 75% in size; also: potency is read from the fitted curve at half-maximal effect;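 as to activation: cells pre-induced with doxycycline then dosed without doxycycline; series mostly up to about 56 µM; 0% = DMSO vehicle and 100% = reference activator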
Procedure, shortened: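 NCI-H358 cells pre-induced 24 h with 10 ng/ml doxycycline for eGFP-delta133p53alpha, plated dox-free and exposed 24 h at 37C to titrated compounds. Fixed, Hoechst-stained; gated GFP peak intensity by laser scanning cytometry, normalized to DMSO (0%) and 57.5 uM 5-azacytidine (100%).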

[2] = target: Aldehyde dehydrogenase, mitochondrial (Homo sapiens) (UniProt P05091); assay: qHTS for Inhibitors of the Aldehyde Dehydrogenase Family (ALDH2) Primary screen (AID 2061308);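 also: plate controls were vehicle for no effect and reference inhibitor for full effect; nearly all actives have a fitted effect of over 55% in size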
[3] = target: Retinaldehyde dehydrogenase 3 (Homo sapiens) (UniProt P47895); assay: qHTS for Inhibitors of the Aldehyde Dehydrogenase Family (ALDH1A3) Validation screen (AID 2061312); also: % is scaled to controls: 0 for no effect and ±100 for the full control effect; nearly all actives have a fitted effect of over 45% in size
[4] = target: Retinaldehyde dehydrogenase 3 (Homo sapiens) (UniProt P47895); assay: qHTS for Inhibitors of the Aldehyde Dehydrogenase Family (ALDH1A3) Primary screen (AID 2061315);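 also: plate controls were DMSO vehicle for no effect and reference inhibitor for full effect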
[5] = BET inhibitor-based combinations targeting novel dependencies in MECOM-rearranged (r) AML: OCI-AML3 cell line (AID 2202232); details: Potency: OCI-AML3 viability; also: nearly all actives have a fitted effect of over 35% in size; also: potency is read from the fitted curve at half-maximal effect
Procedure, shortened: (§1)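 Readout: CellTiter-Glo luminescence. Exposure: 48 h, 11 concentrations, 500 cells/well. Metric: AUC and within-line Z-AUC after DMSO/empty-well normalization.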

[6] = BET inhibitor-based combinations targeting novel dependencies in MECOM-rearranged (r) AML: HNT-34 cell line (AID 2202234); also: nearly all actives have a fitted effect of over 35% in size; also: potency is read from the fitted curve at half-maximal effect
Procedure, shortened: (§2)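 Seeding density was 500 cells/well, and drug exposure lasted 48 hr under standard culture conditions. Read-out used CellTiter-Glo reagent with a 15 min room-temperature incubation before luminescence measurement; AUC and Z-AUC summarize the normalized responses.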

[7] = BET inhibitor-based combinations targeting novel dependencies in MECOM-rearranged (r) AML: AML-191 cell line (AID 2202236; also: nearly all actives have a fitted effect of over 35% in size; also: potency is read from the fitted curve at half-maximal effect)
Procedure, shortened: as §1

[8] = target: Aldehyde dehydrogenase, mitochondrial (Homo sapiens) (UniProt P05091); assay: qHTS for Inhibitors of the Aldehyde Dehydrogenase Family (ALDH2) Validation screens (AID 2061302; active = well fitted inhibition curve with a large enough effect; title and protocol of this record describe different tests; also: potency is read from the fitted curve at half-maximal effect)
[9] = BET inhibitor-based combinations targeting novel dependencies in MECOM-rearranged (r) AML: SET-2 cell line (AID 2202231); details: SET-2 AML cells viability, CellTiter-Glo luminescence, 48 h; viability: stronger effect = lower value, concentration not given here; also: nearly all actives have a fitted effect of over 35% in size; also: potency is read from the fitted curve at half-maximal effect;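 as to viability: plate controls were DMSO treated cells for no effect and wells without cells for full effect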
Procedure, shortened: as §1

[10] = BET inhibitor-based combinations targeting novel dependencies in MECOM-rearranged (r) AML: MV-4-11 cell line (AID 2202233); also: potency is read from the fitted curve at half-maximal effect; nearly all actives have a fitted effect of over 45% in size
Procedure, shortened: as §2

[11] = BET inhibitor-based combinations targeting novel dependencies in MECOM-rearranged (r) AML: UCSD-AML1 cell line (AID 2202235); also: nearly all actives have a fitted effect of over 40% in size; also: potency is read from the fitted curve at half-maximal effect
Procedure, shortened: as §2

[12] = BET inhibitor-based combinations targeting novel dependencies in MECOM-rearranged (r) AML: AML-194 cell line (AID 2202237; also: nearly all actives have a fitted effect of over 40% in size; also: potency is read from the fitted curve at half-maximal effect)
Procedure, shortened: as §1

[13] = target: Cellular tumor antigen p53 (Homo sapiens) (UniProt P04637); assay: Primary qHTS for small molecule compounds that upregulate eGFP-tagged delta133p53alpha (in C-terminal) cells. (AID 2060324); also: potency is read from the fitted curve at half-maximal effect
Procedure, shortened: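 Readout: filtered GFP peak intensity of gated cells (laser scanning cytometer), normalized plate-wise to intraplate controls, DMSO wells = 0% activity. Cells: NCI-H358 D133p53a-eGFP, dox 100 ng/ml 24 h beforehand, then compound 24 h, 37 °C.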

Sequence of Cellular tumor antigen p53 (Homo sapiens) (P04637 whole entry, looked up): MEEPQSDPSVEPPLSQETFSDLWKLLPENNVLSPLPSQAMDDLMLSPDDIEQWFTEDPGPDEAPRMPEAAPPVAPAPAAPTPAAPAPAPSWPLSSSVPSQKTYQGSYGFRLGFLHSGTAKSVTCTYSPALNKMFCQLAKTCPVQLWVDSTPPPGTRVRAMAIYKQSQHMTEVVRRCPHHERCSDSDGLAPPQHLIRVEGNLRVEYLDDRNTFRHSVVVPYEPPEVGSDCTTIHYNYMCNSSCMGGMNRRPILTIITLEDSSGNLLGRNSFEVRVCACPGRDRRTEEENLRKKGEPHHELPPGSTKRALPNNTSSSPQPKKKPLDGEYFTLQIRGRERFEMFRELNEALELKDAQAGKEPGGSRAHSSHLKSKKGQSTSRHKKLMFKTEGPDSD

| SMILES | Potency [1] | activation [1] | Potency [2] | Potency [3] | Potency [4] | Potency [5] | Potency [6] | Potency [7] | Potency [8] | Potency [9] | Potency [10] | Potency [11] | Potency [12] | viability [9] | Potency [13] |
| --- | --- | --- | --- | --- | --- | --- | --- | --- | --- | --- | --- | --- | --- | --- | --- |
| Cc1cc(Nc2nc(N[C@@H](C)c3ncc(F)cn3)ncc2Cl)n[nH]1 | 21.7 µM (active) | -0.181% and 24.8% | inactive | inactive | inactive | 1.32 µM (active) | 2.63 µM (active) | 0.132 µM (active) | – | – | – | – | – | – | – |
| COc1cc2nc(N3CCCN(C)CC3)nc(NC3CCN(Cc4ccccc4)CC3)c2cc1OC | 30.6 µM (active) | -2.51% | – | – | – | 8.33 µM (active) | 7.42 µM (active) | 14.8 µM (active) | inactive | 18.6 µM (active) | 6.61 µM (active) | 6.61 µM (active) | 10.5 µM (active) | – | – |
| CN1CCc2c(c3ccccc3n2Cc2ccc(C(=O)NO)cc2)C1 | 34.3 µM (active) | 77.5% | inactive | – | inactive | 20.9 µM (active) | 9.34 µM (active) | 20.9 µM (active) | – | 20.9 µM (active) | – | – | 23.5 µM (active) | – | – |
| O=C(Nc1ccc([N+](=O)[O-])cc1Cl)c1cc(Cl)ccc1O | 4.26 µM (active) | 122% and -83.1% | – | – | – | 1.66 µM (active) | – | 1.05 µM (active) | inactive | – | 4.17 µM (active) | 1.32 µM (active) | 1.48 µM (active) | – | – |
| Cc1ccc(NC(=O)C2(c3ccc4c(c3)OC(F)(F)O4)CC2)nc1-c1cccc(C(=O)O)c1 | 0.153 µM (active) | -10.5% | inactive | inactive | inactive | inactive | inactive | inactive | – | – | – | inactive | inactive | 94.8% | – |
| CN1CCN(CCOc2cc(OC3CCOCC3)c3c(Nc4c(Cl)ccc5c4OCO5)ncnc3c2)CC1 | 12.2 µM (active) | -8.11% | inactive | inactive | inactive | – | 1.32 µM (active) | 18.6 µM (active) | – | – | 13.2 µM (active) | – | 23.5 µM (active) | – | – |
| CCOC(=O)Nc1ccc(NCc2ccc(F)cc2)nc1N | 2.19 µM (active) | -4.52% and 42.2% | – | – | – | – | inactive | inactive | 5.01 µM (active) | – | – | inactive | inactive | 107% | 13.5 µM (active) |
| CC(C)COCC(CN(Cc1ccccc1)c1ccccc1)N1CCCC1 (stereo unspecified) | 34.7 µM (active) | -16.2% | – | inactive | – | 18.6 µM (active) | 16.6 µM (active) | 20.9 µM (active) | inactive | 23.5 µM (active) | 26.3 µM (active) | 20.9 µM (active) | 23.5 µM (active) | – | inactive |
